High-throughput results as filed in PubChem.
TWEAK-Fn14 inh: blocks TWEAK-Fn14 interaction in a reporter cell assay | TWEAK-stimulated Fn14 reporter cells, luciferase luminescence, 8 h | 360,000 tested, 2% active | inhibition, % at 10 µM | AID 1159606; in the data active = inhibition above about 50%
LMP1 NFkB inh: reduces LMP1-driven NF-kappaB luciferase signal; LMP1-induced NF-kappaB luciferase reporter cells, luminescence; inhibition, % at 12.5 µM; 350,000 tested, 0.69% active; AID 504558; in the data active = inhibition above about 41%
HIF-2a inh: HIF-2a inhibition; 786-0 RCC cells HIF-2a reporter, luciferase luminescence, overnight; inhibition, % at 18.8 µM; 360,000 tested, 0.72% active; AID 624352;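 active = inhibition of the luminescence signal of 40% or more relative to plate controls, in a single-dose primary screen at 18.75 µM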
Peg3 prom inh-1: reduces Peg3 promoter-driven luciferase expression in HeLa; HeLa PEG-Prom luciferase reporter, luminescence, overnight; inhibition, % at 20 µM; 360,000 tested, 1.7% active;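 active = inhibition of at least 50% at 20 µM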
TROY signal inh: blocks TROY-dependent signaling in reporter cells. Q293 LMP1-TROYcd NF-kB luciferase reporter, 4 h. inhibition, % at 10 µM. 360,000 tested, 0.98% active. AID 1347056;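 active = compounds whose plate-normalised and pattern-corrected inhibition of the luciferase reporter signal at the single screening dose is 50% or more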
MITF TRPM1 inh: MITF TRPM1 promoter inhibition in SK-MEL-5 cells; inhibition, % at 12.5 µM; SK-MEL-5 TRPM1 promoter luciferase, 24 h; 330,000 tested, 0.83% active;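 active = mean inhibition across replicates of 60% or more, whatever share of single replicates reaches that level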
Peg3 prom inh-2: confirmation of Peg3 promoter inhibitors; 1,300 tested, 84% active; shares compounds with Peg3 prom inh-1; inhibition, % at 20 µM; HeLa PEG-Prom luciferase reporter, luminescence, overnight; AID 602417;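 active = at 20 µM dose, 40% or more inhibition averaged across four replicates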
Large screens that a line does not name were inactive (follow-up assays come after a bar, where shown). Rows were chosen to be rich in hits. Some 4% of all compounds tested hit in one or more screens of this group.

Cc1cc(C(=O)C(C)OC(=O)c2cnccn2)c(C)n1-c1ccccc1 (stereo not drawn)	none
COc1cccc(-c2cnc3c(NC=O)cc(-c4cccc(C(=O)N(C)C)c4)cn23)c1	Peg3 prom inh-1 55 (no result: LMP1 NFkB inh, MITF TRPM1 inh) | Peg3 prom inh-2 54
CN(C)C(=O)c1cccc(-c2cnc3c(NC=O)cc(-c4cccc(C(F)(F)F)c4)cn23)c1	TWEAK-Fn14 inh 63, Peg3 prom inh-1 57 (no result: LMP1 NFkB inh, MITF TRPM1 inh) | Peg3 prom inh-2 61
CC(=O)COc1cc2c(-c3cc4ccccc4o3)cc(=O)oc2cc1C	Peg3 prom inh-1 56 | Peg3 prom inh-2 inactive
CCn1cc(C(=O)NCc2ccco2)c(=O)c2cc(S(=O)(=O)N3CC(C)CC(C)C3)ccc21 (stereo not drawn)	Peg3 prom inh-1 58 | Peg3 prom inh-2 61
COC(=O)/C(=C\c1cc(OC)c(OC)c(OC)c1)c1nc2ccccc2[nH]1	none
COC(CNC(=O)C(=O)NCC1OCCN1C(=O)c1ccc(Cl)cc1)OC (stereo not drawn)	none
NC(=O)c1cc([N+](=O)[O-])ccc1NCc1ccc(N)cc1	TWEAK-Fn14 inh 84, LMP1 NFkB inh 49, HIF-2a inh 93, Peg3 prom inh-1 81, TROY signal inh 67, MITF TRPM1 inh 79 | Peg3 prom inh-2 78
Cc1cnc(NC(=O)C2CC(=O)N(c3cccc(Cl)c3)C2)s1 (stereo not drawn)	Peg3 prom inh-1 107 | Peg3 prom inh-2 94
Cc1c(S(=O)(=O)Nc2cccc3ccccc23)c(=O)n(C)c(=O)n1C	none
O=C(N/N=C\c1c(O)ccc2ccccc12)c1cncc(Br)c1	Peg3 prom inh-1 65 | Peg3 prom inh-2 60
COc1ccc(/C=C2\SC(=S)N(CCC(=O)N(CCO)Cc3ccccc3)C2=O)cc1OC	Peg3 prom inh-1 78 | Peg3 prom inh-2 inactive
O=C(COc1ccccc1[N+](=O)[O-])Nc1cccnc1	none
CC(=O)c1cccc(NC(=O)CSc2nnnn2C2CCCC2)c1	none
COc1cc(C)ccc1S(=O)(=O)NC(=O)C1(C)CCN1C(=O)Cc1ccc(C(C)(C)C)cc1 (stereo not drawn)	none (no result: LMP1 NFkB inh, MITF TRPM1 inh)
O=c1c(O)c(-c2ccc(O)cc2)oc2cc(O)cc(O)c12	none
CCOc1cc(/C=N/Nc2nc3ccccc3[nH]2)cc(Br)c1OCC(=O)N(C)C	none
OC(CN1CCOCC1)Cn1c2ccccc2c2ccccc21 (stereo not drawn)	none
O=C(CNc1ccccc1)N/N=C/c1c(O)ccc2ccccc12	Peg3 prom inh-1 64 | Peg3 prom inh-2 68
CCn1c2ccccc2c2cc(NC(=O)C(C)OC(=O)c3ccc(NC(=O)CC#N)cc3)ccc21 (stereo not drawn)	Peg3 prom inh-1 67 | Peg3 prom inh-2 55
Cc1cccc(NC(=O)c2ncn3c2C(=O)N(C)CC3)c1	none (no result: MITF TRPM1 inh)
CCOC(=O)c1cc2c(=O)n3ccccc3nc2n(C(C)C)c1=NC(=O)c1c(-c2c(F)cccc2Cl)noc1C	TWEAK-Fn14 inh 57, Peg3 prom inh-1 64 | Peg3 prom inh-2 43
N#Cc1ccsc1NC(=O)COC(=O)c1cc2ccccc2cc1O	none
Nc1cc(C(F)(F)F)ccc1NCCc1ccccn1	none
Clc1ccccc1-c1cnc2sc(NCc3ccc4c(c3)OCO4)nn12	Peg3 prom inh-1 66 (no result: LMP1 NFkB inh, MITF TRPM1 inh) | Peg3 prom inh-2 inactive
CC1CCCCN1C(=O)COC(=O)c1cc([N+](=O)[O-])ccc1N (stereo not drawn)	none
COc1cccc(NC(=O)CN(C)CC(=O)Nc2ccc(C)c([N+](=O)[O-])c2)c1	none
Cc1ccc(-n2nc3c(N4CCC(C(=O)NCCc5cccs5)CC4)nnc(C)c3c2C)cc1	Peg3 prom inh-1 60, MITF TRPM1 inh 89 | Peg3 prom inh-2 inactive
c1ccc(C2CC(c3ccccc3)n3c(nc4ccccc43)N2)cc1 (stereo not drawn)	Peg3 prom inh-1 76 | Peg3 prom inh-2 inactive
CC(C)CC(N)c1csc(NC(=O)Nc2ccccc2C(C)C)n1 (stereo not drawn)	Peg3 prom inh-1 72 (no result: LMP1 NFkB inh, MITF TRPM1 inh) | Peg3 prom inh-2 84
COc1cc2c(C)nc3c(c(C)nn3-c3ccccc3)c2cc1OC	none
O=C1c2cccc(NCCNCCO)c2C(=O)c2cccc(NCCNCCO)c21	HIF-2a inh 78, Peg3 prom inh-1 99, MITF TRPM1 inh 81 | Peg3 prom inh-2 inactive
